From PubChem
Mito fusion act: inhibitors of mitochondrial division or activators of mitochondrial fusion | S. cerevisiae fusion-defective mutant growth rescue, CellTiterGlo 48 h | Potency, µM (highest dose often 46.1 µM), inactives show top-dose growth rescue (activation), actives largely listed as activators | 320,000 compounds, 0.23% hits; also: % of control where 0% means no effect; nearly all actives have a fitted effect of over 45% in size
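S. cerevisiae fusion-defective temperature-sensitive mutants (e.g. fzo1-1, mgm1-5) grown 48 h at 37C in YPEG (ethanol/glycerol non-fermentable) medium with 23 nl compound per well; growth rescue read as CellTiterGlo luminescence.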
ERG-DNA inh: ERG Ets/DNA interaction inhibition; P11308; Potency, µM (top dose mostly 76.9 µM), for the others: at the top dose FP activity, negative = inhibition, hits mostly inhibitors; 370,000 compounds, 0.028% hits; fluorescence polarization, His-ERG Ets domain / labelled DNA; active = well fitted inhibition curve with a large enough effect in the polarisation, with a control signal flat; inconclusive = small, poorly fitted or top-dose-only effect, or effect the other way, or a change in a side signal; inactive = no such curve, though single readings can be large or run the other way; the % refers to the polarisation;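 also: polarization taken with two DNA probes labelled with fluorescein and Texas red; % of control where 0% means no effect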
Target sequence (P11308 whole entry, looked up, the tested form may be a part): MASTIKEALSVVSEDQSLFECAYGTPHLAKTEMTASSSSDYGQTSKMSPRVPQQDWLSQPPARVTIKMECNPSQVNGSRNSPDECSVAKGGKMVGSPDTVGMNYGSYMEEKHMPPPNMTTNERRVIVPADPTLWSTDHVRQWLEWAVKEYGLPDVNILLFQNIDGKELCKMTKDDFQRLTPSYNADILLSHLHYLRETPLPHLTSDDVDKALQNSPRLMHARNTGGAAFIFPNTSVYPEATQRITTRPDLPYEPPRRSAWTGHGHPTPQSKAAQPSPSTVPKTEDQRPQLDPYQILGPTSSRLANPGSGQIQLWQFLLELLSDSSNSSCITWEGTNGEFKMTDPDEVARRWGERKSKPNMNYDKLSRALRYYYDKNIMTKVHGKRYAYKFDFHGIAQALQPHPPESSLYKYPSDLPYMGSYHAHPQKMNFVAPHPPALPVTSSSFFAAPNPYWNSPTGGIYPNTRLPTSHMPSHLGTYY
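His-tagged ERG Ets domain (1 uM in the protein solution; 300mM KCl, 50mM Tris-HCl, 1mM EDTA, 1mM DTT, pH 7.5) received compound, then a probe mix of 5 nM fluorescein-DNA and 100nM Texas-615-DNA. Fluorescence polarization was read for both dyes.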
aSyn rescue: inhibitors of alpha-synuclein toxicity in yeast | AID 652106 | Yeast expressing alpha-synuclein, growth rescue, BacTiter-Glo, 24 h | 370,000 compounds, 0.14% hits | Potency, µM (series often up to 46.1 µM), without a hit: top-dose growth rescue (activation), most hits filed as activators; also: % of control where 0% means no effect; nearly all actives have a fitted effect of over 65% in size
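Rescue of yeast growth: cells expressing toxic alpha-synuclein, induced in galactose at OD600 0.02, incubated with compound 24 h at 30 C. ATP luminescence quantified growth; inhibitors of toxicity appear as activators.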
FUS suppressor: rescues growth of FUS-expressing yeast. S. cerevisiae FUS-expressing, growth rescue, OD600, 24 h. Potency, µM (doses to about 76.6 µM), hits mostly activators. 390,000 compounds, 0.24% hits;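 also: plate controls were DMSO vehicle for no effect and reference control for full effect; nearly all actives have a fitted effect of over 55% in size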
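Yeast expressing FUS under galactose induction, OD 0.005 in 2% galactose medium; compounds in a dilution series, 24 h at 30C. Growth rescue by absorbance at 600 nm; CP55940 positive control, DMSO negative.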
Abeta yeast res: compounds reversing amyloid beta toxicity in yeast | yeast expressing A-beta42, growth rescue, OD600, 48 h; response scale: 0% DMSO, 100% iron-clioquinol control | 410,000 compounds, 0.063% hits | Potency, µM (doses to about 46.1 µM), most hits filed as activators | AID 1347071; also: nearly all actives have a fitted effect of over 55% in size
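Growth rescue measured by 600 nm absorbance after 48 h yeast culture at 30 C with compound. Values normalized between DMSO and an equimolar ferric chloride plus clioquinol control.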
TDP43 rescue: inhibitors of TDP-43 toxicity in yeast. Potency, µM (titrated, usually from 46.1 µM), without a hit: top-dose growth rescue (activation), most hits filed as activators. 410,000 compounds, 1.8% hits. AID 652104. TDP-43 expressing yeast growth rescue, BacTiter-Glo, 24 h; also: % of control where 0% means no effect; nearly all actives have a fitted effect of over 50% in size
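Growth rescue of TDP-43-toxic yeast measured as ATP luminescence (BacTiter-Glo). Cells grown to mid-log in raffinose, induced in galactose at OD600=0.02, exposed to compound 24 hr at 30 deg C.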
* hit, by the source's call; i = inactive; ? = inconclusive; / = no result shown; [ ] = remark or other dose. Shown are actives, neighbours in structure and some others; about 2.2% of the full set was active somewhere. Unless noted, calls follow the shape of the dose curve; as a rule, active = well fitted curve in the direction sought with a large enough effect; inconclusive = small, poorly fitted or top-dose-only effect, or another doubt; inactive = no such curve, though single readings can be large; an effect the other way counts as inactive or inconclusive. Potency is read from the fitted curve at half-maximal effect.

SMILES	Mito fusion act	ERG-DNA inh	aSyn rescue	FUS suppressor	Abeta yeast res	TDP43 rescue
Cc1ccc(/C(O)=C2\C(=O)C(=O)N(CCc3c[nH]c4ccccc34)C2c2cccnc2)cc1 (configuration not stated)	-28%	-2%	-2%	35µM*	i	-17%
CC(C)COc1ccc(-c2nn(-c3ccccc3)cc2CO)cc1	-41%	-1%	4%	i	i	28µM*
Fc1ccccc1CSc1nc2ccccc2[nH]1	1%	-2%	-15%	i	i	13%
O=C(N/N=C\c1ccc(Cl)s1)C1COc2ccccc2O1 (configuration not stated)	1%	-1%	1%	i	?	18µM*
O=[N+]([O-])c1ccc(N2CCN(Cc3ccccc3)CC2)c2c1no[n+]2[O-]	/	/	14%	i	i	35µM*
CCCCCCNc1ccc(/C=C/c2ccnc3ccccc23)cc1	/	/	-65%	/	/	/
COc1ccc(CCNC(=O)C2=C(C)C(=O)OC23CCCCC3)c(OC)c1OC	/	-5%	/	i	i	24%
CCSc1ccccc1C(=O)Nc1ccc(-c2nc3ccccc3s2)c(O)c1	/	1%	/	i	i	-6%
COc1ccc(Nc2nc(-c3ccccc3)c3ccccc3n2)cc1	25µM*	9%	0%	/	i	23%
Cc1ccc(CNC(=O)O[C@H]2CC[C@@]34CCCN3C(=O)CCC[C@H]4[C@H]2C)o1	/	/	/	i	/	/
CCC(=O)NC(=S)NNC(=O)c1ccc(OC)cc1	12%	/	10µM*	i	10µM*	20%
COc1ccc(NC(=O)c2cc(-c3cc(F)ccc3OC)n[nH]2)c(OC)c1	/	/	-17%	i	i	20µM*
CCOc1ccc(NC(=O)CN(Cc2ccccc2)S(=O)(=O)c2ccc3nc(C)sc3c2)cc1	/	-1%	/	i	i	28%
COc1ccccc1-c1nc(SCC(=O)c2ccc(Cl)cc2)n[nH]1	/	0%	/	i	i	-10%
O=C(c1ccc(CS(=O)(=O)c2ccc(Br)cc2)o1)N1CCN(c2ccc(F)cc2)CC1	1%	-4%	2%	i	i	-21%
O=C1N(CCCO)CCC12CCC(c1ccccc1)CC2 (configuration not stated)	/	/	/	i	/	/
COc1ccc(OC)c(NC(=O)COCc2cc(-c3ccco3)on2)c1	/	-2%	/	i	i	10%
O=C(c1c(F)cccc1F)N1CCN(c2cccc(C(F)(F)F)c2)CC1	6%	-10%	14%	i	i	16µM*
COc1ccc(N2CCC(CNC(=S)Nc3cc(C)ccc3C)C2)cc1 (configuration not stated)	14%	9%	?	i	?	14µM*
CC(=O)C1=C(C)NC(SCC(=O)c2cc(Cl)ccc2Cl)=C(C#N)C1c1ccco1 (configuration not stated)	23%	6%	-8%	25µM*	i	-29%
Cc1cccc(NC(=O)CN2C(=O)CCSc3ccccc32)c1C	/	/	/	i	/	/
Cc1cccc(N(C)c2nc3ccc(C)cc3n3nnnc23)c1	/	-1%	/	i	i	6%
Cc1oc2c(C)c3oc(=O)c(CCC(=O)O)c(C)c3cc2c1-c1ccccc1	3.5µM*	5%	15%	i	i	25%
CC(C)C(=O)Nc1ncc(Cc2cccc(Cl)c2)s1	-10%	6%	1%	i	?	18µM*
COC(=O)CCC(=O)Nc1sc(Cc2ccccc2)c(C)c1C(N)=O	6%	2%	-6%	i	i	-22%[0.397 µM]
SMILES	Mito fusion act	ERG-DNA inh	aSyn rescue	FUS suppressor	Abeta yeast res	TDP43 rescue
COc1ccc(-c2cn3c(C)c(C(=O)N4CCN(c5ccc(F)cc5)CC4)sc3n2)cc1	-3%	-2%	1%	i	i	2%
Cc1cccc(NC(=O)CN2C(=O)N/C(=C/c3cc(C)n(C(C)C)c3C)C2=O)c1	-4%	-5%	21%	20µM*	i	-9%
CCC(=O)N1CCN(c2ccc(NC(=O)c3ccc4c(c3)OCCO4)cc2)CC1	0%	-9%	-5%	i	i	-24%
Cc1ccc(NC(=O)CN2C(=O)CCc3cc(S(=O)(=O)N4CCCCC4)ccc32)cc1N(C)C	/	0%	/	i	i	22%
O=C(OCc1ccc(Br)cc1)c1ccncc1	-5%	-5%	6%	i	i	7%
O=C(CSc1nnc(-c2cc3ccccc3cc2O)n1Cc1ccco1)N1CCc2ccccc2C1	?	-1%	9%	16µM*	i	-20%
COc1cccc(CNC(=O)c2ccc3c(c2)nnn3C2CCCC2)c1	/	-5%	/	i	i	?
Cc1cc(NC(=O)c2ccccc2F)ccc1-c1nc2ccccc2s1	/	7%	/	i	i	14%
C=CCc1cccc(/C=N/NC(=O)c2ccccc2Br)c1O	0%	4%	?	i	?	16µM*
CCc1ccccc1NC(=O)/C(C#N)=C/c1ccc(Sc2ccccc2)o1	11µM*	10%	2%	i	i	-3%
Cc1nc(C)c(-c2ccc(SCc3ccc(Cl)cc3)nn2)s1	?	-7%	14%	?	i	?
CC1CC1C(=O)OCC(=O)NC(=O)NC12CC3CC(CC(C3)C1)C2 (configuration not stated)	-2%	?	8%	i	8.9µM*	-1%
COc1ccc(OC)c(NC(=O)CCn2cccn2)c1	/	-3%	/	i	i	20%
c1ccc2c(c1)OCC(c1csc3ncnc(N4CCCC4)c13)O2 (configuration not stated)	-12%	-4%	8%	i	i	22µM*
O=C(COc1ccc(Cl)cc1Cl)NCc1ccco1	0%	-1%	13%	i	i	15%
CCOc1ccc(C(=O)Nc2ccc(C(=O)OCc3cc(=O)n4nc(CC)sc4n3)cc2)cc1	/	-5%	/	i	i	9%
CC(=O)c1ccc(NC(=S)N2CCC(Cc3ccccc3)CC2)cc1	5%	-10%	15%	i	?	25µM*
CC(C)(C)OC(=O)N1CCC(N[C@@H](Cc2c[nH]c3ccccc23)C(=O)NCCc2c[nH]c3ccccc23)(C(=O)NC2CCCCC2)CC1	/	/	/	20µM*	/	/
CN=c1scc(-c2cccs2)n1/N=C/c1ccc(O)c(O)c1O	6%	4%	-43%	32µM*	i	-10%[0.397 µM]
CCCCCN1CCCCC(NC(=O)C2CCCCC2)C1=O (configuration not stated)	/	/	/	i	/	/
O=C(NCC(c1ccccc1)c1ccccc1)[C@H](Cc1c[nH]c2ccccc12)NC1(C(=O)NC2CCCCC2)CCCCCC1	/	/	/	i	/	/
Cc1cccc(Cc2c(C)nc3c(C(=O)NCc4ccco4)cnn3c2C)c1	2%	9%	10%	13µM*	i	5%
COc1ccc2c(c1)C(=O)N1[C@H]3c4cc(Cl)ccc4OC[C@@H]3[C@H](c3ccccc3)[C@]1(C)C(=O)N2	/	-11%	-3%	?	?	26%
N/C(=N\OC(=O)c1cccc(Cl)c1)c1ccccn1	12%	-5%	-13%	i	i	?
Fc1ccc(CNc2ccn3nc(-c4ccccc4)cc3n2)cc1	/	/	15%	?	?	18µM*
COC(=O)C(=Cc1ccccc1[N+](=O)[O-])C(=O)OC	-61%	-3%	0%	i	i	16µM*
